GLS inh: glutaminase GLS (human) inhibition | O94925 | GLS enzymatic activity, qHTS titration | Potency, µM (series often up to 45.5 µM), for the others: at the top dose activity change, negative = inhibition, actives largely listed as inhibitors | hit rate 0.21% among 410,000 | AID 624170; note: % is set by controls: 0 for no effect and ±100 for the full control effect
Target sequence (O94925 whole entry, looked up): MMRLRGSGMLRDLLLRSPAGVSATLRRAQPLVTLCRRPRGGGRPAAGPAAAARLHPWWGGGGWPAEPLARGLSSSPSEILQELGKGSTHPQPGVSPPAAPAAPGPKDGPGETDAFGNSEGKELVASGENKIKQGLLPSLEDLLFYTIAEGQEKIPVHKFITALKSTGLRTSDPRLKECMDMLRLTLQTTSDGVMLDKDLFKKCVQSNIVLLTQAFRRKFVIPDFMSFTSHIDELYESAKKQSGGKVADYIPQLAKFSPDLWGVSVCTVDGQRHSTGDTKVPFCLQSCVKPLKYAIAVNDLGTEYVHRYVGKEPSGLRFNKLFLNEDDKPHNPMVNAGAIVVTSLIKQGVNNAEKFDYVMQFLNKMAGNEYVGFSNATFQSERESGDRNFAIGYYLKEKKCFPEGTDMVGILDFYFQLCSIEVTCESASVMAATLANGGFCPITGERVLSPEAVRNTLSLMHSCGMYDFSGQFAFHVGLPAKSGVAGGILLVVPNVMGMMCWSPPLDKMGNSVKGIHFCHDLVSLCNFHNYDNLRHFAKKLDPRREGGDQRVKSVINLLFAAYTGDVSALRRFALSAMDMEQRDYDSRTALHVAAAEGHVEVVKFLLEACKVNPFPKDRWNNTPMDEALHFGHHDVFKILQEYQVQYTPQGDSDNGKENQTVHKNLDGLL
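Two-point fluorescence kinetic (t0, 30 min RT) for hKGA; glutamate detected via glutamate oxidase–HRP–Amplex Red. Substrate: 1 mM L-glutamine solution; buffer 45 mM KH2PO4, pH 8.2.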
G9a block: G9a (human) methyltransferase inhibition; AID 504332; Q96KQ7; G9a H3K9 monomethylation, AlphaScreen, 2 h; Potency, µM (highest dose often 102 µM), for inactives: top-dose activity, negative = inhibition, actives largely listed as inhibitors; hit rate 8.8% among 350,000; note: % is set by controls: 0 for no effect and ±100 for the full control effect; nearly all actives have a fitted effect of over 75% in size
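AlphaScreen read-out: biotin-H3K9 peptide (500 nM) methylation by 20 nM enzyme with 20 uM SAM, 2 h at room temperature after 15 min compound preincubation; anti-monomethyl H3K9 antibody plus donor/acceptor beads, 10 min dark.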
BAZ2B block: inhibitors of human BAZ2B bromodomain; hit rate 4.4% among 360,000; Q9UIF8; Potency, µM (highest dose often 114 µM), for inactives: at the highest dose activity change, negative = inhibition, most hits filed as inhibitors; AlphaScreen BAZ2B-H3K14Ac peptide displacement; note: % is set by controls: 0 for no effect and ±100 for the full control effect; nearly all actives have a fitted effect of over 60% in size
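BAZ2B 50 nM plus b-H3(5-23)K14Ac 50 nM, PBS pH 7.4/0.01% Tween-20, 30 min RT; compound added (max 110 uM), 30 min RT; streptavidin donor/Ni-chelate acceptor beads 10 ug/mL final, 20 min dark; AlphaScreen read.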
HP1b chromo inh: blocks HP1-beta chromodomain binding to methylated histone tails. P83916. AlphaScreen HP1-beta / biotin-H3K9me3 peptide binding. Potency, µM (titrated, usually from 114 µM), inactives show at the top dose activity change, negative = inhibition, most hits filed as inhibitors. hit rate 0.56% among 390,000; note: nearly all actives have a fitted effect of over 70% in size
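HP1-beta protein (50 nM final) preincubated 30 min at room temperature with biotinylated H3(1-18)K9me3 peptide (50 nM) in PBS pH 7.4, 0.01% Tween-20, then compound added for 30 min. AlphaScreen streptavidin donor/nickel chelate acceptor beads (10 ug/mL final), 30 min dark, luminescence read.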
JMJD2A Tudor: JMJD2A Tudor domain (human) inhibition; Potency, µM (highest dose often 114 µM), without a hit: at the top dose activity change, negative = inhibition, actives largely listed as inhibitors; hit rate 4.4% among 390,000; AlphaScreen JMJD2A-Tudor / H3K4me3 peptide binding; AID 504339; note: % is set by controls: 0 for no effect and ±100 for the full control effect; nearly all actives have a fitted effect of over 50% in size
The depositor's hits bear a star; ? = inconclusive; · = no result given; ! = a repeat was not active; [ ] = another dose, or the depositor's remark. This is a sample that favours compounds with a hit; in the whole collection about 10% have one here. Calls come from the whole dose curve; as a rule, active = well fitted curve in the direction sought with a large enough effect; inconclusive = small, poorly fitted or top-dose-only effect, or another doubt; inactive = no such curve, though single readings can be large; an effect the other way counts as inactive or inconclusive. Potency is the fitted concentration of half-maximal effect.

SMILES	GLS inh	G9a block	BAZ2B block	HP1b chromo inh	JMJD2A Tudor
Cc1cc(N2CCCC2=O)ccc1S(=O)(=O)N1CCOCC1	9%	·	-5%	28%	0%
CN1CCN(C(=O)CNC(=O)C23CC4CC(CC(C4)C2)C3)CC1	13%	·	·	41%	-9%
CSCCC(NS(=O)(=O)c1ccc(Cl)cc1)C(=O)OCC(=O)NC1CC1 (stereo unspecified)	1%	2%[0.501 µM]	5%	21%	-17%
N#Cc1nc(-c2ccco2)oc1N1CCCC1	2%	25%[2.33 µM]	3%	1%	-19%
CCOC(=O)C(C#N)=C1CCN(Cc2ccccc2)CC1	18%	?	-15%	28%	-11%
NC(=O)SCC(=O)Nc1ccccc1C(=O)O	14%	50µM*	-15%	34%	-1%
COc1ccc(CNC(=O)COC(=O)c2n[nH]c3ccccc23)cc1OC	-2%	?	-24%	27%	-25%
CN(C)CCNc1cc(-c2ccncc2)nc2ccccc12	-1%	22µM*	?	67%	-13%
O=C(c1ccncc1)N(c1ccc2oc3c(c2c1)CCCC3)S(=O)(=O)c1cccc([N+](=O)[O-])c1	4%	3.5µM*	?	-23%	?
CC1=C(C(=O)OCc2ccccc2)C(c2ccc(-c3ccccc3)cc2)NC(=O)N1CCCCCC(=O)O (stereo unspecified)	9%	35µM*	50µM*	9%	?
COc1ccccc1NC(=S)NCCc1ccccc1	18%	49%[12.7 µM]	-6%	12%	-6%[11.4 µM]
COc1cc(/C=N/NC(=O)C(N)=O)ccc1OC(=O)c1cccs1	-1%	29%	-7%	48%	-12%
CCCCNC(=O)CCC(=O)NNc1nc2ccccc2c2nc(C)nn12	13%	25µM*!	-3%[57.1 µM]	48%	-6%
Cn1c(Cn2c(C(F)(F)F)nc3ccccc32)nc2ccccc21	-12%	5%	5%	36%	8%
c1ccc(C2=Nn3c(nnc3-c3ccncc3)SC2)cc1	3%	?	0%	12%	-19%
Cc1c2cnn(CC(=O)NCc3ccccc3)c(=O)c2c(C)n1Cc1cccc(Cl)c1	-3%	9%[59 µM]	2%	26%	1%
CCOc1cc(NC(=O)c2ccccn2)c(OCC)cc1NC(=O)CC(C)C	26%	11%[59 µM]	7%	-10%	20µM*
COc1cc(OC)cc(C(=O)NNC(=S)NC2CC2)c1	?	56µM*	2%	37%	6%[57.1 µM]
N#C/C(=C\c1ccccc1C(=O)O)c1nc2ccccc2[nH]1	-4%	8%[2.33 µM]	3%	46%	-14%
CC(=O)c1ccc(OC(=O)c2nc(-c3ccccc3)oc2C)cc1	0%	56µM*	?	26%	-29%
Cc1cccc(N2C(=O)/C(=C/c3cccnc3)SC2=S)c1	-3%	16µM*	?	-8%	?
CC(C)CCNC(=O)c1onc(CSc2ccccn2)c1C(=O)NCCC(C)C	8%	·	·	44%	35µM*
CCCc1ccc(OC(=O)CSc2nnc(-c3cccs3)o2)cc1	-6%	?	-16%	38%	-11%
Nc1c(C(=O)Nc2nc3ccccc3s2)sc2nc(-c3cccs3)ccc12	6%	22%[2.33 µM]	?	24%	-1%
O=C1C(=Cc2cccn2-c2ccccc2)C(=O)c2ccccc21	1%	3.5µM*	?	-11%	-29%
COc1ccc(C(=O)Nc2ccnn2C2CCN(Cc3cnn(C)c3)CC2)cc1	8%	29%	-7%[57.1 µM]	28%	-23%
COc1ccc2[nH]cc(CCNC(C)=O)c2c1	-1%	0%[59 µM]	·	11%	-19%
CC(=O)/C(C#N)=C1\NC(=O)C(Cc2ccccc2C)S1 (stereo unspecified)	-9%	20µM*	-23%	20%	?

Screening results (PubChem BioAssay)
